Measured values: PubChem BioAssay (Tox21)
Where “and” joins values, the source holds several entries; their conditions need not be identical. Equal values may be shown once. A number with no mark means an inactive call. Inconclusive results are not listed. Entries that show only a call come without a potency. Calls of active or inactive are those of the source. Unless noted, the call rests on the fitted dose curve; in most records, active means well fitted curve in the direction sought with a large enough effect in the repeat runs; inconclusive means weak or mixed curves; inactive means no such curve, though single readings can be large; an effect the other way counts as inactive or inconclusive.

How the values were obtained:
[1] = qHTS assay to identify small molecule agonists of H2AX - cell viability counter screen (AID 1224847; calls by dose curve; further: nearly all actives have a fitted effect of over 30% in size; further: potency means the concentration at half of the fitted maximal effect)
Outline: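 Wild-type CHO-K1 cells (10% FBS medium) were plated overnight at 37C, exposed to compounds at 15 concentrations for 3 hr at 37C (0.76% DMSO final), and viability was read as CellTiter-Glo luminescence after 30 min at room temperature.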

[2] = qHTS RealTime-Glo MT Cell Viability Assay in HepG2 cells - 24 hour (AID 1224867); further: nearly all actives have a fitted effect of over 50% in size; further: potency means the concentration at half of the fitted maximal effect
Outline: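 Viability was tracked continuously by NanoLuc luminescence from prosubstrate reduced by living HepG2 cells, at successive time points over 40 h of compound exposure. Cells with reagent were preincubated 5 h at 37 °C before compound addition.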

[3] = qHTS RealTime-Glo MT Cell Viability Assay in HEK293 cells - 32 hour (AID 1224868); further: nearly all actives have a fitted effect of over 50% in size; further: potency means the concentration at half of the fitted maximal effect
Outline: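 Viability tracked continuously by luminescence as live cells reduce a prosubstrate for NanoLuc; HEK293 cells preincubated 5 h, compound-treated at 37 C, and read at 0, 8, 16, 24, 32 and 40 h.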

[4] = A CellTox Green Cytotoxicity Assay to monitor cytotoxicity in HEK293 cells - 0 hour (AID 1224869); further: nearly all actives have a fitted effect of over 50% in size
Outline: (§1)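 Cytotoxicity was tracked continuously in HEK293 cells by a DNA-binding dye excluded from viable cells. Compounds were transferred in DMSO 5 h after seeding; fluorescence was recorded at intervals up to 40 h.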

[5] = qHTS RealTime-Glo MT Cell Viability Assay in HepG2 cells - 40 hour (AID 1224870); further: nearly all actives have a fitted effect of over 50% in size; further: potency means the concentration at half of the fitted maximal effect
Outline: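 HepG2 cells (600/well) mixed with RealTime-Glo MT reagent, settled 5 h at 37 C/5% CO2 before compound addition. Nonlytic NanoLuc luminescence from viable-cell prosubstrate reduction read repeatedly during 40 h treatment at 37 C.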

[6] = A CellTox Green Cytotoxicity Assay to monitor cytotoxicity in HEK293 cells - 40 hour (AID 1224871); further: nearly all actives have a fitted effect of over 45% in size; further: potency means the concentration at half of the fitted maximal effect
Outline: as §1

[7] = qHTS assay to identify small molecule antagonists of the estrogen related receptor (ERR) signaling pathway from Tox21 library (AID 1224848); further: nearly all actives have a fitted effect of over 50% in size; further: potency means the concentration at half of the fitted maximal effect
Outline: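 ERR reporter cell line (from NTP) seeded 2,000 cells/well, rested 6 h at 37 C/5% CO2, then pin-dosed with compounds in DMSO. After 18 h at 37 C, ONE-Glo added; luminescence read after 30 min at room temperature.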

[8] = qHTS assay to identify small molecule agonists of the estrogen related receptor (ERR) signaling pathway from Tox21 library (AID 1224849; calls by dose curve; further: nearly all actives have a fitted effect of over 15% in size); settings: ERR reporter cell line, ONE-Glo luciferase, 18 h; at 92.4 µM (top of the series) unless noted
Outline: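 Agonist signal is luciferase luminescence from an ERR reporter cell line treated 18 h at 37 C with DMSO-dissolved compounds, read 30 min after ONE-Glo addition at room temperature.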

Question: What does the source list for CCN(CC)C(=S)[S-].CCN(CC)C(=S)[S-].[Zn+2]?
Answer: Potency [1]: 50 µM (active); Potency [2]: 13.7 µM (active); Potency [3]: 4.86 µM (active); Potency [4]: inactive; Potency [5]: 10.9 µM (active); Potency [6]: 5.45 µM (active)

Question: What does the source list for CC(C)(O)c1cnn2c(-c3ccc(F)c(-c4c(F)cccc4C#N)c3)cnc2n1?
Answer: Potency [7]: 27.3 µM (active); activity change, positive = activation [8]: -53.4%; Potency [2]: inactive; Potency [3]: 5.49 µM (active); Potency [4]: inactive; Potency [5]: inactive

Question: With [Hg+2].[I-].[I-] as the molecule, how does the Potency [1] read?
Answer: The Potency was 8 µM (active).

Question: What about the Potency [2] of the same molecule?
Answer: The Potency was 9.77 µM (active).

Question: And the Potency [3]?
Answer: The Potency was 3.09 µM (active).

Question: And the Potency [4]?
Answer: Its Potency is “inactive”.

Question: What about the Potency [5] of the same molecule?
Answer: Its Potency is 12.3 µM (active).

Question: And the Potency [6]?
Answer: The Potency was 21.9 µM (active).

Question: What does the source list for O=[N+]([O-])O.O=[N+]([O-])O.[Cd]?
Answer: Potency [3]: 49 µM (active); Potency [4]: inactive; Potency [5]: inactive; Potency [6]: 6.92 µM (active)

Question: With CCOCn1c(-c2ccc(Cl)cc2)c(C#N)c(Br)c1C(F)(F)F as the molecule, how does the Potency [1] read?
Answer: The Potency was 2.53 µM (active).

Question: And the Potency [3]?
Answer: The Potency was 4.36 µM (active).

Question: What about the Potency [4] of the same molecule?
Answer: The Potency was “inactive”.

Question: And the Potency [6]?
Answer: Its Potency is 24.5 µM (active).

Question: For O=[N+]([O-])c1ccc2ccc3cccc4ccc1c2c34, which Potency [1] is on record?
Answer: The Potency was “inactive”.

Question: What about the Potency [2] of the same molecule?
Answer: Its Potency is “inactive”.

Question: What about the Potency [3] of the same molecule?
Answer: Its Potency is “inactive”.

Question: And the Potency [5]?
Answer: The Potency was “inactive”.

Question: For ClC(Cl)=C(c1ccc(Cl)cc1)c1ccc(Cl)cc1, which Potency [7] is on record?
Answer: The Potency was “inactive”.

Question: What about the activity change, positive = activation [8] of the same molecule?
Answer: The activity change, positive = activation was -26.1% and 7.66%.

Question: And the Potency [4]?
Answer: Its Potency is “inactive”.

Question: What about the Potency [5] of the same molecule?
Answer: The Potency was “inactive”.

Question: And the Potency [6]?
Answer: Its Potency is 43.6 µM (active).

Question: What does the source list for Nc1ccccc1C(=O)OC/C=C/c1ccccc1?
Answer: Potency [3]: 24.6 µM (active); Potency [4]: inactive; Potency [5]: inactive; Potency [6]: inactive

Question: What does the source list for CC(C)(C)C(O)C(Oc1ccc(-c2ccccc2)cc1)n1cncn1 (stereo not drawn)?
Answer: Potency [7]: 27.3 µM (active); activity change, positive = activation [8]: -60.3%; Potency [3]: 24.5 µM (active); Potency [4]: inactive; Potency [5]: inactive; Potency [6]: inactive

Question: Which Potency [1] does the source give for Clc1ccc(CSC(Cn2ccnc2)c2ccc(Cl)cc2Cl)cc1 (stereo not drawn) here?
Answer: Its Potency is 49.2 µM (active).

Question: And the Potency [4]?
Answer: Its Potency is “inactive”.

Question: And the Potency [6]?
Answer: Its Potency is “inactive”.

Question: What does the source list for O=C(O)c1cc[c]([Hg][Cl])cc1?
Answer: Potency [2]: 24.5 µM (active); Potency [4]: inactive; Potency [5]: 24.5 µM (active); Potency [6]: 17.4 µM (active)

Question: Which results are given for CCOP(=S)(OCC)SCS(=O)(=O)C(C)(C)C?
Answer: Potency [2]: inactive; Potency [3]: inactive; Potency [4]: inactive; Potency [5]: inactive; Potency [6]: inactive

Question: With [Cl][Sb]([Cl])[Cl] as the molecule, how does the Potency [1] read?
Answer: The Potency was “inactive”.

Question: What about the Potency [4] of the same molecule?
Answer: Its Potency is “inactive”.

Question: What about the Potency [6] of the same molecule?
Answer: Its Potency is 24.5 µM (active).

Question: Which Potency [2] does the source give for Nc1ccccc1C(=O)Oc1ccc2ccccc2c1 here?
Answer: Its Potency is “inactive”.

Question: And the Potency [3]?
Answer: Its Potency is “inactive”.

Question: And the Potency [4]?
Answer: Its Potency is “inactive”.

Question: What about the Potency [5] of the same molecule?
Answer: The Potency was “inactive”.

Question: What about the Potency [6] of the same molecule?
Answer: Its Potency is “inactive”.

Question: What does the source list for CCC(C)c1cc([N+](=O)[O-])cc([N+](=O)[O-])c1OC(=O)C=C(C)C (stereo not drawn)?
Answer: Potency [1]: 56.6 µM (active); Potency [2]: 49 µM (active); Potency [3]: 21.9 µM (active); Potency [4]: inactive; Potency [5]: 49 µM (active); Potency [6]: inactive

Question: For CCCCCCCCCC[N+](C)(C)CCCCCCCCCC, which Potency [2] is on record?
Answer: The Potency was 7.76 µM (active).

Question: And the Potency [3]?
Answer: Its Potency is 1.1 µM (active).

Question: And the Potency [4]?
Answer: The Potency was “inactive”.

Question: What about the Potency [5] of the same molecule?
Answer: The Potency was 7.76 µM (active).

Question: What about the Potency [6] of the same molecule?
Answer: The Potency was 17.4 µM (active).

Question: With OC(c1ccc(Cl)cc1)(c1ccc(Cl)cc1)C(Cl)(Cl)Cl as the molecule, how does the Potency [7] read?
Answer: The Potency was “inactive”.

Question: And the Potency [2]?
Answer: Its Potency is “inactive”.

Question: What about the Potency [4] of the same molecule?
Answer: The Potency was “inactive”.

Question: What about the Potency [5] of the same molecule?
Answer: The Potency was “inactive”.

Question: What about the Potency [6] of the same molecule?
Answer: The Potency was 49 µM (active).

Question: With Nc1ccc(Cc2ccc(N)c(Cl)c2)cc1Cl as the molecule, how does the Potency [7] read?
Answer: Its Potency is 26.4 µM (active).

Question: What about the activity change, positive = activation [8] of the same molecule?
Answer: Its activity change, positive = activation is -35.2%.

Question: What about the Potency [2] of the same molecule?
Answer: Its Potency is “inactive”.

Question: And the Potency [3]?
Answer: The Potency was 26.6 µM (active).

Question: And the Potency [4]?
Answer: Its Potency is “inactive”.

Question: What about the Potency [5] of the same molecule?
Answer: Its Potency is “inactive”.

Question: What about the Potency [6] of the same molecule?
Answer: The Potency was “inactive”.

Question: Which results are given for C=CC(=O)OCC(COC(=O)C=C)(COC(=O)C=C)COC(=O)C=C?
Answer: Potency [7]: 13.7 µM (active); activity change, positive = activation [8]: -79.4%; Potency [2]: 6.16 µM (active); Potency [3]: 3.89 µM (active); Potency [4]: inactive; Potency [6]: 19.5 µM (active)

Question: Which Potency [1] does the source give for [CH3][Hg][Cl] here?
Answer: The Potency was 50.4 µM (active).

Question: And the Potency [2]?
Answer: Its Potency is 10.9 µM (active).

Question: And the Potency [3]?
Answer: The Potency was 4.35 µM (active).

Question: What about the Potency [4] of the same molecule?
Answer: Its Potency is “inactive”.

Question: What about the Potency [5] of the same molecule?
Answer: Its Potency is 10.9 µM (active).

Question: What about the Potency [6] of the same molecule?
Answer: Its Potency is 6.9 µM (active).

Question: With Oc1c(Br)c(Br)c(Br)c(Br)c1Br as the molecule, how does the Potency [1] read?
Answer: Its Potency is 80.5 µM (active).

Question: What about the Potency [2] of the same molecule?
Answer: Its Potency is “inactive”.

Question: And the Potency [4]?
Answer: The Potency was “inactive”.

Question: And the Potency [5]?
Answer: The Potency was “inactive”.

Question: What about the Potency [6] of the same molecule?
Answer: The Potency was “inactive”.

Question: What does the source list for CC(=O)[O-].CC(=O)[O-].[Hg+2]?
Answer: Potency [1]: 6.35 µM (active); Potency [2]: 2.19 µM (active); Potency [4]: inactive; Potency [5]: 2.45 µM (active); Potency [6]: 5.49 µM (active)

Question: With O=[N+]([O-])c1c2ccccc2cc2ccccc12 as the molecule, how does the Potency [7] read?
Answer: Its Potency is “inactive”.

Question: What about the Potency [3] of the same molecule?
Answer: The Potency was “inactive”.

Question: And the Potency [4]?
Answer: The Potency was “inactive”.

Question: And the Potency [5]?
Answer: Its Potency is “inactive”.

Question: And the Potency [6]?
Answer: The Potency was 5.43 µM (active).

Question: For CC1(C)CC/C(=C/c2ccc(Cl)cc2)C1(O)Cn1cncn1 (stereo not drawn), which Potency [2] is on record?
Answer: The Potency was “inactive”.

Question: What about the Potency [4] of the same molecule?
Answer: The Potency was “inactive”.

Question: And the Potency [5]?
Answer: The Potency was “inactive”.
